Assay outcomes: PubChem, National Center for Advancing Translational Sciences (NCATS)
In the library only some 17% were active in any assay of this set; here they are far more common.
HepG2 tox = qHTS for Inhibitors of TGF-b: Cytotox Counterscreen; HepG2 CAGA-GFP viability, ATP luminescence, 18 h; Potency, µM (top dose mostly 46.1 µM), for the others: at the top dose activity change, negative = cytotoxicity, usual class: cytotoxic; hit rate 0.76% among 410,000
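CellTiter-Glo luminescence gave cytotoxicity after 18 hours at 37 degrees C. The cells were HepG2 CAGA-GFP in 1% FBS DMEM, stimulated with 500 pg/mL TGF-beta after compound addition. %Activity was normalised to no-cell wells (complete cell-killing) and DMSO (no toxicity), and curves were fitted and classified.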
HT1080-NT tox = qHTS for induction of synthetic lethality in tumor cells producing 2HG: qHTS for the HT-1080-NT fibrosarcoma cell line; HT-1080-NT fibrosarcoma viability, CellTiter-Glo ATP luminescence, 48 h; Potency, µM (titrated, usually from 46.1 µM), inactives show at the top dose activity, negative = less viability, hits mostly cytotoxic; hit rate 1.6% among 360,000;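 also: NT is the 2HG producing partner of a matched IDH1 knockdown line; 0% = DMSO-treated cells and -100% = media-only wells without cells; nearly all actives have a fitted effect of over 55% in size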
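Toxicity toward the 2HG-producing NT line was scored as %Activity, normalised to DMSO and no-cell wells, from CellTiter-Glo luminescence after 48 hours' treatment.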
DT40 TDP1 no CPT = qHTS for Inhibitors of human tyrosyl-DNA phosphodiesterase 1 (TDP1): qHTS in cells in absence of CPT; DT40 Tdp1-/- hTDP1 cells, no CPT, ATP luminescence, 48 h; Potency, µM (titrated, usually from 46.2 µM), inactives show top-dose activity change, negative = growth inhibition, usual class: inhibitors; hit rate 15% among 420,000; AID 686978, 2013; also: % is scaled to controls: 0 for no effect and ±100 for the full control effect; nearly all actives have a fitted effect of over 55% in size
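Growth kinetics read by CellTiter-Glo luminescence after ≥48 hr at 37 °C. Cells: DT40 Tdp1-/- stably carrying human TDP1, 400 per well, compound exposure in the absence of CPT (DMSO vehicle).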
TGFb SMAD3 inh = qHTS for Inhibitors of TGF-b | Potency, µM (highest dose often 46.1 µM), for the others: top-dose activity, negative = inhibition, hits mostly inhibitors | hit rate 1.2% among 410,000 | AID 588855, 2011 | HepG2 CAGA-GFP TGF-b/SMAD3 reporter, GFP fluorescence, 18 h; TGF-beta stimulated, 500 pg/mL final; also: % is scaled to controls: 0 for no effect and ±100 for the full control effect; nearly all actives have a fitted effect of over 65% in size
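Inhibition of TGF-beta-driven CAGA-GFP reporter expression in HEPG2 cells is measured by cellular GFP fluorescence after 18 h stimulation with 500 pg/mL recombinant TGF-beta in 1% FBS medium at 37 degrees C.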
HT1080 IDH1KD tx = qHTS for induction of synthetic lethality in tumor cells producing 2HG: qHTS for the HT-1080-IDH1KD cell line; Potency, µM (titrated, usually from 46.1 µM), for inactives: at the highest dose activity, negative = toxicity, actives largely listed as cytotoxic; HT-1080 IDH1 knockdown viability, ATP luminescence, 48 h; hit rate 2% among 360,000;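 also: 0% = DMSO wells and -100% = cell-free medium wells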
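Cytotoxicity counter-line: IDH1KD HT-1080, 48 h, CellTiter-Glo. Curves classed by r2, magnitude and activity.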
TDP1 cell CPT = qHTS for Inhibitors of human tyrosyl-DNA phosphodiesterase 1 (TDP1): qHTS in cells in presence of CPT. chicken DT40 Tdp1-/-;hTDP1 cells + 20 nM CPT, ATP luminescence, 48 h. Potency, µM (doses to about 46.2 µM), for the others: top-dose activity change, negative = growth inhibition, actives largely listed as inhibitors. hit rate 12% among 420,000. AID 686979, 2013; also: % is scaled to controls: 0 for no effect and ±100 for the full control effect; nearly all actives have a fitted effect of over 55% in size
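Chicken DT40 Tdp1-/- cells complemented with human TDP1, 400 cells/well, exposed to compounds plus 20 nM camptothecin for at least 48 h at 37 C; viability read as ATP content by CellTiter-Glo luminescence.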
The depositor's hits bear a star; u = inconclusive; x = no result given; [ ] = another dose, or the depositor's remark. Calls follow the shape of the dose curve; as a rule, active = well fitted curve in the direction sought with a large enough effect; inconclusive = small, poorly fitted or top-dose-only effect, or another doubt; inactive = no such curve, though single readings can be large; an effect the other way counts as inactive or inconclusive. Potency is read from the fitted curve at half-maximal effect.

SMILES | HepG2 tox | HT1080-NT tox | DT40 TDP1 no CPT | TGFb SMAD3 inh | HT1080 IDH1KD tx | TDP1 cell CPT
COC(=O)[C@@H]1CCCN1C(=O)c1c(OC)cc(=O)n2c1CCN(Cc1ccc3cccnc3c1)CC2 | x | x | -4% | x | x | 0%
Cc1ccc(S(=O)(=O)N(Cc2nc(-c3cccc(C)c3)no2)C2CCCCC2)cc1 | -23% | x | 10µM* | u | x | u
COc1ccc(NC(=O)c2cccnc2Nc2ccc(OC)cc2)cc1 | -11% | -19% | u | 9% | -26% | 16µM*
NCCCC[C@H]1CNC(=S)N1CCc1cc(C(F)(F)F)cc(C(F)(F)F)c1 | -54% | -20% | u | -5% | -13% | u
COc1cc(SC)ccc1C(=O)Nc1cc(C)c(OCC(=O)N2CCOCC2)c(C)c1 | -16% | 2% | 23µM* | -3% | 2% | u
COC(=O)c1sc(NC(=S)NNC(=O)c2c(Br)c(C)nn2C)c(C(=O)OC)c1C | -9% | -4% | -11% | -9% | 0% | -7%
CCCNC(=O)c1cc(C2CCCCN2C(=O)OCC(C)C)on1 (stereo not drawn) | -1% | -1% | -26% | -17% | 16% | -25%
COc1cc(S(=O)(=O)NCc2cccnc2)c(OC)cc1Br | -12% | 5% | 9% | 2% | 7% | 6%
COc1ccc(/C=C2\SC(=S)N(CC(=O)N3CCN(C)CC3)C2=O)cc1 | -3% | 0% | 21µM* | -7% | -6% | u
O=S(=O)(Cc1ccccc1)c1ccccc1-c1nnc(-c2ccccc2)o1 | -1% | 0% | 16µM* | 1% | 0% | 16µM*
Fc1ccc(NC(=S)NNc2ncc(C(F)(F)F)cc2Cl)c(F)c1 | -131% | u | 13µM* | u | 16µM* | 12µM*
CC(=O)Nc1nonc1NC(=O)COc1ccccc1 | -1% | 4% | -2% | -1% | 9% | 17%
CCOC(=O)N1CCN(c2ccc(C(=O)c3cccc(F)c3)cc2)CC1 | -51% | u | 21µM* | u | -1% | 13µM*
COc1ccc(C(=O)Nc2cc(C(=O)c3ccccc3)c(C)oc2=O)cc1 | -35% | -3% | 10µM* | u | -2% | 13µM*
COc1ccc(N2C(=O)c3ccccc3C2O)cc1 (stereo not drawn) | -21% | -9% | -18% | 4% | -9% | -20%
O=C1C=CCC(/C=C/c2ccccc2)O1 (stereo not drawn) | 13µM* | u | 3.7µM* | u | u | 2.3µM*
CC(C)CSc1nnc2c3ccccc3n(C)c2n1 | -27% | -6% | u | -14% | -21% | -10%
CCC(=O)NCc1nc2ccccc2n1Cc1ccccc1 | 5% | x | -15% | 7% | x | u
Cc1cc(C(=O)NCCc2ccccc2)ccc1[N+](=O)[O-] | -19% | 13% | -17% | 9% | 5% | -10%
CCN(CC)c1ccc(N=Cc2cc(Br)ccc2O)cc1 | -63% | u | u | u | u | 16µM*
O=[N+]([O-])c1cccc(-c2nc(-c3ccccc3)c(-c3cccs3)[nH]2)c1 | -23% | -4% | u | -15% | -29% | -25%
CCNC(=O)COC(=O)c1cc(-c2ccco2)nc2ccccc12 | -3% | 1% | u | -5% | -3% | u
COc1ccc(NC(=O)C(c2ccccc2)N(C)C(=O)/C=C\c2ccc3c(c2)OCO3)cc1 (stereo not drawn) | -23% | x | u | -25% | x | u
CC(C)(C)c1ccc(-c2noc(CCC(=O)NCc3ccco3)n2)cc1 | -11% | u | 26µM* | -17% | u | 18µM*
CCN(CC)C(=O)CSc1nc2ccccc2c(=O)n1CCC(=O)N1CCN(c2ccccc2)CC1 | 2% | 14% | u | u | 19% | 16µM*
SMILES | HepG2 tox | HT1080-NT tox | DT40 TDP1 no CPT | TGFb SMAD3 inh | HT1080 IDH1KD tx | TDP1 cell CPT
OCC1(Cc2ccc(Cl)cc2)CCN(Cc2ccccc2F)CC1 | -26% | u | u | -10% | u | u
Cc1cccc2sc(NNC(=O)C3=COCCO3)nc12 | 0% | -15% | u | 42% | -11% | 13µM*
COc1ccc(C2Nc3ccccc3-n3c(-c4ccccc4)c4c(=O)n(C)c(=O)n(C)c4c32)cc1 (stereo not drawn) | -40% | x | u | -5% | x | 16µM*
O=C1c2ccccc2C(=O)C12OC2c1ccc(Cl)cc1Cl (stereo not drawn) | 20µM* | 21µM* | 9.2µM* | u | u | 5.2µM*
OCCNCc1c(OCc2ccc(Cl)cc2)ccc2ccccc12 | -96% | 23µM* | 23µM* | u | u | 18µM*
CCOC(=O)c1cccc2c1-c1ccccc1/C2=N/O | -39% | u | -18% | u | u | -16%
CCc1nc2ccccc2c(C(=O)OCC(=O)Nc2cccc(S(=O)(=O)N3CCOCC3)c2)c1C | -45% | u | 18µM* | u | u | 16µM*
Cc1ccc(N2CCN(S(=O)(=O)c3nnc(NC(=O)c4ccccc4)s3)CC2)cc1 | 2% | 12% | -18% | -25% | -1% | u
COc1ccc2oc3cc(NCCN(C)C)ccc3c(=O)c2c1 | -15% | u | 26µM* | u | u | u
CCOCN(C(=O)Cn1cnc2cc(C)c(C)cc21)c1c(C)cccc1CC | -20% | x | 16µM* | -29% | x | 21µM*
Cc1cc(N2CCOCC2)nc(SCc2c(Cl)cccc2Cl)n1 | -24% | -18% | u | 11µM* | -19% | u
Cc1ccc(C(=O)Nc2c(-c3ccc(Cl)cc3)[nH][nH]c2=O)cc1 | -4% | 2% | 16% | -7% | 3% | -20%
O=C(NCCc1ccc2c(c1)OCO2)Oc1ccccc1 | x | 0% | u | x | 7% | u
